Results reported in the supplement of paper PMC10849652.
The full data set covers some 8,800 targets. This sample favours those with a hit. About 0.5% of all pairs of compound and target were hits. Unmarked numbers belong to inactive results.

What was measured:
Assay in all cases: log2 fold change, soluble protein after heating vs DMSO (PISA); higher = thermal stabilisation; K562 lysate, 10 uM; active = over 0.2 and 3.5 SD of the protein, either way, in both replicates (recomputed)
erlotinib = compound: C#Cc1cccc(Nc2ncnc3cc(OCCOC)c(OCCOC)cc23)c1 [erlotinib]
Outline: (§1)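 K562 pellets were dounce-homogenised in PBS pH 7.4 with 1 mM MgCl2, and the crude extract at 1 mg/mL protein was treated with 10 μM compound for 30 min. Aliquots were heated for 3 min across 48°C-58°C, pooled, and brought to 0.5% NP-40 at 4°C; soluble protein was the supernatant after 21,000xg for 90 min. Soluble protein was quantified by TMTpro 16plex LC-MS/MS with channel sums equalised, and reported as log2 fold change in thermal stability against DMSO controls, with values from duplicates.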

[1] = compound: C/C(=N\NC(=O)C1=CC(=CC=C1)S(=O)(=O)N2CCOCC2)/C3=C(C=CC(=C3)Cl)O
Outline: as §1

[2] = compound: C1=CC(=CC=C1C2=NC3=C(N2)C=C(C=C3)C(=O)N)OC4=CC=C(C=C4)Cl
Outline: as §1

[3] = compound: C1=CC2=C(C=CC(=C2)/C=C\3/C(=O)NC(=NCC4=CC=CS4)S3)N=C1
Outline: as §1

[4] = compound: C1=CC2=NC=CN=C2C=C1/C=C/3\C(=O)NC(=O)S3
Outline: as §1

[5] = compound: C1=CC=C(C=C1)C2=NC(=C(N2)C3=CC=NC=C3)C4=CC(=C(C=C4)Cl)O
Outline: as §1

[6] = compound: C1=CC=C2C(=C1)C3=NNC4=CC=CC(=C43)C2=O
Outline: as §1

IRAK-1-4 Inhibitor I = compound: C1COCCN1CCN2C3=CC=CC=C3N=C2NC(=O)C4=CC(=CC=C4)[N+](=O)[O-] [IRAK-1-4 Inhibitor I]
Outline: as §1

ibrutinib = compound: C=CC(=O)N1CCC[C@@H](n2nc(-c3ccc(Oc4ccccc4)cc3)c3c(N)ncnc32)C1 [ibrutinib]
Outline: as §1

[7] = compound: CC(=O)c1cnc2ccc(-c3cc(Cl)c(O)c(Cl)c3)nc2c1N[C@H]1CC[C@H](CN(C)C)CC1
Outline: as §1

ralimetinib = compound: CC(C)(C)Cn1c(N)nc2ccc(-c3[nH]c(C(C)(C)C)nc3-c3ccc(F)cc3)nc21 [ralimetinib]
Outline: as §1

[8] = compound: CC(C)(O)CC(=O)NCCn1ccc2ncnc(Nc3ccc(Oc4cccc(C(F)(F)F)c4)c(Cl)c3)c21
Outline: as §1

[9] = compound: CC(C)C1=C2N=C(C=C(N2N=C1)NCC3=CC=CC=C3)NCCCCCCN
Outline: as §1

[10] = compound: CC1=C(C(CC(=O)N1)C2=CC=C(C=C2)C(F)(F)F)C(=O)NC3=C(C=C4C(=C3)C=NN4)F
Outline: as §1

[11] = compound: CC1=C(C2=C(C=C1)C(=O)C3=CC=CC=C3N2CCCN)C
Outline: as §1

[12] = compound: CC1=C(C=C(C=C1)NC(=O)C2=CC(=CC=C2)C(C)(C)C#N)NC3=CC4=C(C=C3)N=CN(C4=O)C
Outline: as §1

[13] = compound: CC1=C(C=C(C=C1)NC(=O)C2=CC(=CC=C2)N(C)C)NC(=O)C3=CC=C(C=C3)O
Outline: as §1

[14] = compound: CC1=CC=C(C=C1)SC2=C3C=C(SC3=CN=C2)C(=O)N
Outline: as §1

[15] = compound: C1CCN(C1)C(=O)NC2=CC=CC(=C2)NC3=NC=C(C(=N3)NCCC4=CN=CN4)Br
Outline: as §1

[16] = compound: C1CN(CCC1(CC2=CC=C(C=C2)Cl)N)C3=NC=NC4=C3C=CN4
Outline: as §1

Chain of UniProt Q9H8H3 (Q9H8H3 whole entry, looked up): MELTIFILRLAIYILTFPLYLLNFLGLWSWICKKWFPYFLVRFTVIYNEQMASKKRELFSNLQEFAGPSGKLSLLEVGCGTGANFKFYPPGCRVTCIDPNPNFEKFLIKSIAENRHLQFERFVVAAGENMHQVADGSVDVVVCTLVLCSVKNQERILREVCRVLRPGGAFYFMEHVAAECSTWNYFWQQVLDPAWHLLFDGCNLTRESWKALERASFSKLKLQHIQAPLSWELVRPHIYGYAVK
Chain of UniProt P49916 (P49916 whole entry, looked up): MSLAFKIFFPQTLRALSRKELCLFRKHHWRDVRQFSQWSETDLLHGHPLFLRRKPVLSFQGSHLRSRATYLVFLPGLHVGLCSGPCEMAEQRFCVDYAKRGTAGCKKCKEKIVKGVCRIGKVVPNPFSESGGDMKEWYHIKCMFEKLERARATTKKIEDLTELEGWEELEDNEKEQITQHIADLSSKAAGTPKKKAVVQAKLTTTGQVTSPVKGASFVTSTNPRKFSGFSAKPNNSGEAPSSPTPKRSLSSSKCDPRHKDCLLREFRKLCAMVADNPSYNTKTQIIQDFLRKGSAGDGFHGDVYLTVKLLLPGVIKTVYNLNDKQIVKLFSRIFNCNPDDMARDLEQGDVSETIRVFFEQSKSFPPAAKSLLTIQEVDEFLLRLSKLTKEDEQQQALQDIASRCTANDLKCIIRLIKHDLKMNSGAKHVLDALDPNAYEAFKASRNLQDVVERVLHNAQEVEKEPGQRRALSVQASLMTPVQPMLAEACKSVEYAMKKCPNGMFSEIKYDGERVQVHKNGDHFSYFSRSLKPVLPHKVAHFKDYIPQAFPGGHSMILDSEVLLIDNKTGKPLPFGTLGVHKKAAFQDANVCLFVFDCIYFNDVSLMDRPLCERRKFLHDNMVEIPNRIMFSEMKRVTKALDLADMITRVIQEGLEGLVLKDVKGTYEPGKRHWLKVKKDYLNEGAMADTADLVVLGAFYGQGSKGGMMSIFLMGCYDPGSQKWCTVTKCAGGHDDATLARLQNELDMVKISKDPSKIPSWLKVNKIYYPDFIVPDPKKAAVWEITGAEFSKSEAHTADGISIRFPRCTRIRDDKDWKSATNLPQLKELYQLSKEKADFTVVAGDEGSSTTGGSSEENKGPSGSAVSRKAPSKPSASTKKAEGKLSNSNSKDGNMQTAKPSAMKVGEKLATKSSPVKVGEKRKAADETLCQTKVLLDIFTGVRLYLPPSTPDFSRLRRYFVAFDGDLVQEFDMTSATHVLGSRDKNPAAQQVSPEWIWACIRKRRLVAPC
Chain of UniProt Q12851 (Q12851 whole entry, looked up): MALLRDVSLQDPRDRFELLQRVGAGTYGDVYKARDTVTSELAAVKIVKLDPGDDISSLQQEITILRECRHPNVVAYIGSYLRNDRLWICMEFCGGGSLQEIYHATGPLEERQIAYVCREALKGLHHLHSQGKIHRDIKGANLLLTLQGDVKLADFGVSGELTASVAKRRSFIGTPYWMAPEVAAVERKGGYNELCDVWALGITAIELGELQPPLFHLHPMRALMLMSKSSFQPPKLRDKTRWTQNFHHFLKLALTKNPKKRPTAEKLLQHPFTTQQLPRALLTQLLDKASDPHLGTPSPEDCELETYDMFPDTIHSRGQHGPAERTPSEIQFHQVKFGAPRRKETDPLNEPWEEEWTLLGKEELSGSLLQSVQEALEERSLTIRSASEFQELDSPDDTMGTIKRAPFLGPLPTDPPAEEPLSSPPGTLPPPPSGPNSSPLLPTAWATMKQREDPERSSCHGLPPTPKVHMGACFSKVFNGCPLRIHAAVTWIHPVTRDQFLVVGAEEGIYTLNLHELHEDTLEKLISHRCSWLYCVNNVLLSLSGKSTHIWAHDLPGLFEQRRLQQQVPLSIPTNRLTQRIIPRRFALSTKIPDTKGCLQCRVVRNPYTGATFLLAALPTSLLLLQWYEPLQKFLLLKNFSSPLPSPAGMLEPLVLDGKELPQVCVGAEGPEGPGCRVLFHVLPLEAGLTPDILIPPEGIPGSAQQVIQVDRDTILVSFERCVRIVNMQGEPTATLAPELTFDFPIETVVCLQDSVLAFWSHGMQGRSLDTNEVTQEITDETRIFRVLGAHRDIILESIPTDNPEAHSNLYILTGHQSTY
Chain of UniProt Q5SRI9 (Q5SRI9 whole entry, looked up): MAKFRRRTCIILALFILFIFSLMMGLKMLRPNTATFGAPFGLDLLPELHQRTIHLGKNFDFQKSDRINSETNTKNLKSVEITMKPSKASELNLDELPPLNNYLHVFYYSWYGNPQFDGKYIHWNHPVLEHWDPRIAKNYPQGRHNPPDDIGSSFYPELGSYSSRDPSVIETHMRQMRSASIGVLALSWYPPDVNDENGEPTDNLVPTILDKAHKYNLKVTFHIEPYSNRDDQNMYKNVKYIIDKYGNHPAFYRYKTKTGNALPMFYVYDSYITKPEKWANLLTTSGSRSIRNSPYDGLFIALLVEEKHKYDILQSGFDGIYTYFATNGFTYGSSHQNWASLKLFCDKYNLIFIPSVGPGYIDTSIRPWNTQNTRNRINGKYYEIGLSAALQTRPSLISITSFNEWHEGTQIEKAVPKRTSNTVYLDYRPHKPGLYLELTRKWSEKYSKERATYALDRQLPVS
Chain of UniProt Q53G59 (Q53G59 whole entry, looked up): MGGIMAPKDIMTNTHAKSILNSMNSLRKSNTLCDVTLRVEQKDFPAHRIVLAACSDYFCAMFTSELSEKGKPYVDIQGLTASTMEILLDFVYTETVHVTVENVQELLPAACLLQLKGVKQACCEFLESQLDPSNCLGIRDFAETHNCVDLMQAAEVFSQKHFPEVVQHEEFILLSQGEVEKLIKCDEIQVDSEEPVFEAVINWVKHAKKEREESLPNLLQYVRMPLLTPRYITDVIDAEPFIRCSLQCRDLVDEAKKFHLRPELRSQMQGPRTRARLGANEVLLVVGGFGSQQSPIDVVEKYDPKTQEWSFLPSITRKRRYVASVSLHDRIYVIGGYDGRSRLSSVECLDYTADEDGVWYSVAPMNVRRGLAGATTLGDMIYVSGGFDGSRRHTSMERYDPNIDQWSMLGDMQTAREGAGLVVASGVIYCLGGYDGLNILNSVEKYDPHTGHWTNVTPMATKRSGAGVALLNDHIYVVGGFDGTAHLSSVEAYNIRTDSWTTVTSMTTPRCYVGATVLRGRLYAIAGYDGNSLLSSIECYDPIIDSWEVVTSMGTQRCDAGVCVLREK
Chain of UniProt Q9ULI4 (Q9ULI4 whole entry, looked up): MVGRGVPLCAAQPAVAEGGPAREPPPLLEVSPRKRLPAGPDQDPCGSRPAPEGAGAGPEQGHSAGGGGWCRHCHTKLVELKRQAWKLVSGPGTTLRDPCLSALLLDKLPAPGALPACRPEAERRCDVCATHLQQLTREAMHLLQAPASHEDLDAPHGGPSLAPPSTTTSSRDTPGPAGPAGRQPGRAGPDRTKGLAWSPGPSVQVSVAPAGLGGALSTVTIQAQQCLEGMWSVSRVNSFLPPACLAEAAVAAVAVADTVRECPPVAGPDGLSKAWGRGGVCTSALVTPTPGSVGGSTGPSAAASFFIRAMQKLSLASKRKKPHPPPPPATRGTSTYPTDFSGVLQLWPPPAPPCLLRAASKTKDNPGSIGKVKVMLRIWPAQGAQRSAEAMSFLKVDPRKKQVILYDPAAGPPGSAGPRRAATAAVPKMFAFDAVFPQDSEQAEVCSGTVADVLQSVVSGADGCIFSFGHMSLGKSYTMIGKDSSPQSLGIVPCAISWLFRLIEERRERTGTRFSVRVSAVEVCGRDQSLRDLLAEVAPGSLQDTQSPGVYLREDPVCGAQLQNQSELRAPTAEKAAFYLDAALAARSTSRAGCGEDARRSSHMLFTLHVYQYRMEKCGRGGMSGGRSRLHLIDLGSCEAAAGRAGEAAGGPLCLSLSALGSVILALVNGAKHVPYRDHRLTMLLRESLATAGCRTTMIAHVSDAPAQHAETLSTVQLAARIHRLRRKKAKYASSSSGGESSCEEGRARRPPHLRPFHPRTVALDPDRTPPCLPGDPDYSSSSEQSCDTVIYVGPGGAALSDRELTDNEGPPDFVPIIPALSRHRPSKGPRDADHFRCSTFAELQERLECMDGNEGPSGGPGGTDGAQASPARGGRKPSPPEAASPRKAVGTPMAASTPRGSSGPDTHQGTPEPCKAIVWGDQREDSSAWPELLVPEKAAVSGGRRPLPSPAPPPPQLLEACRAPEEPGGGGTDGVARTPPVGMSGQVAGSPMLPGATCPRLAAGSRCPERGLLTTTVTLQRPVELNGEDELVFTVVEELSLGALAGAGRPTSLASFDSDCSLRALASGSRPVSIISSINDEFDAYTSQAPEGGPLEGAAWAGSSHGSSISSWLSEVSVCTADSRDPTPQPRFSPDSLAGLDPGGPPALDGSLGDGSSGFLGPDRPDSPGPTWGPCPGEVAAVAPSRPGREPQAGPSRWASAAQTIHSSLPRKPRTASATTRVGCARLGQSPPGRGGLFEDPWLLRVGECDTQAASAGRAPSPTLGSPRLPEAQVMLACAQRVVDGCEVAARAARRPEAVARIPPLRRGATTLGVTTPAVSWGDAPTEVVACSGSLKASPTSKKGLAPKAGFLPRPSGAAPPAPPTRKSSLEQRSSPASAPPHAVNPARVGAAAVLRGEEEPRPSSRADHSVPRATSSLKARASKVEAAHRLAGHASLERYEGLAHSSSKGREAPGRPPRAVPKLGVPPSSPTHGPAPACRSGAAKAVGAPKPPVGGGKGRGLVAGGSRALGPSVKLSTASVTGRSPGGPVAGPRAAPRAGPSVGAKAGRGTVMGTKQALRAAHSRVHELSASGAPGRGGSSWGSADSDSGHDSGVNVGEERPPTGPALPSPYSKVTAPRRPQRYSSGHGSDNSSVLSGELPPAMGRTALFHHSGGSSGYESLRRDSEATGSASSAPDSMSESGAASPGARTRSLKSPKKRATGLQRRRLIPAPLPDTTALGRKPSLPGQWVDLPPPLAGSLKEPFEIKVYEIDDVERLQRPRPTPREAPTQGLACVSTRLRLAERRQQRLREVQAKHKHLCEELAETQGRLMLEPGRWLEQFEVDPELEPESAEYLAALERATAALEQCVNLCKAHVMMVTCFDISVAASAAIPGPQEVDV

Target	log2 fold change (erlotinib)	log2 fold change [1]	log2 fold change [2]	log2 fold change [3]	log2 fold change [4]	log2 fold change [5]	log2 fold change [6]	log2 fold change (IRAK-1-4 Inhibitor I)	log2 fold change (ibrutinib)	log2 fold change [7]	log2 fold change (ralimetinib)	log2 fold change [8]	log2 fold change [9]	log2 fold change [10]	log2 fold change [11]	log2 fold change [12]	log2 fold change [13]	log2 fold change [14]	log2 fold change [15]	log2 fold change [16]
KLHL12 isoform 2 (UniProt Q53G59)	-0.051	0.021	0.004	0.053	0.165	-0.134	0.04	0.046	0.156	0.067	0.123	-0.032	0.073	0.026	-0.041	-0.066	0	0.007	–	–
MOSPD2 (UniProt Q8NHP6)	-0.049	0.152	0	0.072	0.027	-0.015	0.157	0.057	-0.023	0.019	0.023	0.067	0.028	-0.049	0.009	-0.037	-0.012	0.017	-0.062	-0.023
MAP4K2 (UniProt Q12851)	0.001	-0.202	-0.082	-0.195	0.05	-0.057	0.355	-0.046	-0.036	0.337	-0.029	0.108	0.04	–	-0.144	0.058	0.209	-0.207	0.288	-0.205
MGAT5 (UniProt Q09328)	0.037	0.03	0.087	0.044	0.078	-0.003	0.132	-0.05	0.038	0.014	0.001	0.039	-0.045	-0.084	0.005	-0.002	-0.004	0.014	-0.03	0.066
LIG3 (UniProt P49916)	-0.003	0.027	-0.04	0.009	-0.006	0.011	-0.013	-0.035	-0.006	0.007	0.063	0.023	-0.002	-0.018	0.04	-0.015	0.028	0.015	0	-0.036
MAST2 (UniProt Q6P0Q8)	0.044	-0.054	0.142	0.003	-0.588 (active)	-0.03	0.099	0.073	0.136	0.054	0.033	-0.084	0.071	–	-0.157	0.03	0.031	-0.022	0.038	-0.046
MOCS3 (UniProt O95396)	0.047	0.01	-0.033	-0.135	-0.011	-0.003	-0.02	0.049	0.045	–	-0.016	-0.014	-0.018	0.056	-0.04	0.079	0.001	–	0.143	-0.07
MANEA (UniProt Q5SRI9)	-0.079	-0.119	0.076	0.089	0.027	0.118	-0.092	0.041	0	0.038	0.024	-0.1	0.041	–	-0.009	0.037	0.114	0.068	-0.014	0.016
MAPK12 (UniProt P53778)	0	-0.026	0.009	0.016	0.041	0.023	0.001	-0.048	0.049	–	-0.001	-0.029	-0.027	0.074	0.08	0.002	-0.012	–	-0.058	0.019
LARP4B (UniProt Q92615)	-0.019	0.013	-0.027	-0.005	0.009	-0.021	0.033	-0.025	0	0.005	0.055	0.069	-0.02	-0.006	0.03	-0.094	0.037	0.014	0.012	-0.033
MICU1 isoform 3 (UniProt Q9BPX6)	0.009	0.049	-0.029	-0.017	-0.012	-0.047	0.001	0.024	-0.011	-0.021	0.023	0.001	-0.02	0	0.013	-0.028	0.038	0.019	0.016	0.012
MARCHF6 (UniProt O60337)	0.004	0.008	0.101	0.042	-0.202	–	-0.133	–	-0.395 (active)	-0.021	–	–	-0.012	0.014	0.101	0.004	–	0.032	0.047	-0.023
MARF1 (UniProt Q9Y4F3)	0.025	0.231	0.043	-0.157	0.122	0.019	0.073	-0.003	0.027	–	0.034	-0.042	-0.045	-0.021	0.037	0.004	0.01	–	-0.111	-0.035
KRI1 (UniProt Q8N9T8)	-0.017	-0.038	-0.017	-0.1	-0.012	0.02	-0.138	0.047	-0.023	–	0.047	-0.018	0.043	0.074	-0.069	0.02	0.046	–	0.033	-0.04
MGST1 (UniProt P10620)	-0.041	-0.068	0.016	-0.051	0.024	-0.031	-0.036	0.067	0.052	0.039	0.054	-0.047	-0.002	0.002	-0.078	-0.01	0.014	0.05	-0.07	0.089
METTL7A (UniProt Q9H8H3)	0.029	0.043	0.183	0.008	-0.041	0.048	-0.016	0.036	0.113	-0.055	0.036	-0.025	0.017	0.016	-0.055	0.068	-0.033	-0.035	0.385 (active)	0.06
LLGL1 (UniProt Q15334)	0.036	-0.06	0.021	0.02	0.007	0.001	-0.112	-0.136	0.007	0.091	0.071	0.015	-0.141	0.033	-0.058	0.019	0.174	-0.011	-0.08	0.018
KIF26A (UniProt Q9ULI4)	0.117	-0.053	-0.089	0.012	-0.022	-0.019	0.159	0.093	-0.022	–	-0.125	0.084	0.008	-0.02	0.007	0.033	-0.048	–	0.108	0.249
